The source of these data is PubChem BioAssay (NCI).

Assay in all cases: NCI-60 one-dose screen, 48 h (100 = growth as untreated, 0 = no growth, -100 = all killed)
One experiment deals with 786-0 renal. The settings on record: 10 µM.
For the next experiment, the system named is K-562 leukemia. The settings on record: 10 µM.
The test system of a further experiment is MALME-3M melanoma. The settings on record: 10 µM.
A further experiment deals with RXF 393 renal. The settings on record: 10 µM.
The test system of the next experiment is EKVX NSCLC. The settings on record: 10 µM.
For a further experiment, the system named is SN12C renal. The conditions noted are these: 10 µM.
In the next experiment the test system is UO-31 renal. The conditions noted are these: 10 µM.
The next experiment concerns TK-10 renal. The conditions noted are these: 10 µM.
A further experiment deals with ACHN renal. The conditions noted are these: 10 µM.
For another experiment, the system named is CAKI-1 renal. The conditions noted are these: 10 µM.
In a further experiment the test system is CCRF-CEM leukemia. The settings on record: 10 µM.
For the next experiment, the system named is OVCAR-8 ovarian. The conditions noted are these: 10 µM.
The next experiment concerns OVCAR-5 ovarian. The conditions noted are these: 10 µM.
The test system of another experiment is OVCAR-4 ovarian. The conditions noted are these: 10 µM.
In another experiment the test system is SK-OV-3 ovarian. The conditions noted are these: 10 µM.
Another experiment has as its system OVCAR-3 ovarian. The conditions noted are these: 10 µM.
The subject of the next experiment is NCI/ADR-RES ovarian. The conditions noted are these: 10 µM.
In another experiment the test system is BT-549 breast. The settings on record: 10 µM.
The next experiment concerns MCF7 breast. The settings on record: 10 µM.
The subject of the next experiment is MDA-MB-468 breast. The conditions noted are these: 10 µM unless noted.

The structures appear in SMILES notation. This is part of a sample that, as a whole, favours compounds with a hit. Of some 83,000 tested, about 20% had one in any assay.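 Step 1: grow cells in 96-well plates. Step 2: add test compound at a single concentration. Step 3: incubate 48 h. Step 4: record percent growth.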 A number with no mark means an inactive call. Activity calls are given as the source filed them. The calls were made as follows: active = growth percent below 10; inactive = the rest.

Take `CC12OOC(C)(OO1)C2CCC(=O)NCCNc1ccnc2cc(Cl)ccc12` (configuration not stated): the growth with 786-0 renal was 107%; in the experiment on K-562 leukemia, 39.4%; with MALME-3M melanoma it was 89.7%; with RXF 393 renal it was 102%; with EKVX NSCLC it was 88.6%; in the experiment with SN12C renal it was 99.4%. Besides, the growth in the experiment with UO-31 renal was 76.1%; in the experiment on TK-10 renal, 121%; in the experiment with ACHN renal, 97%; in the experiment with CAKI-1 renal, 78.2%; with CCRF-CEM leukemia, 80.6%; with OVCAR-8 ovarian, 97.6%. Moreover, the growth was 102% in the experiment with OVCAR-5 ovarian; 96.8% in the experiment with OVCAR-4 ovarian; 91.2% with SK-OV-3 ovarian; 97.3% with OVCAR-3 ovarian; 98.3% in the experiment with NCI/ADR-RES ovarian; 106% in the experiment on BT-549 breast. For the same compound, the growth in the experiment on MCF7 breast was 82.3%; with MDA-MB-468 breast it was 82.7%.
On to `Cc1ccc2[nH]c(=S)n(-c3ccc(F)cc3)c(=O)c2c1`, for which the growth in the experiment with 786-0 renal was 91.4%; with K-562 leukemia, 96.6%; in the experiment with MALME-3M melanoma it was 96.4%; in the experiment with RXF 393 renal it was 98.2%; in the experiment on EKVX NSCLC, 95.1%; with SN12C renal, 92.2%. Also, the growth with UO-31 renal was 82.7%; in the experiment with TK-10 renal, 102%; in the experiment on ACHN renal, 101%; in the experiment with CAKI-1 renal, 97.3%; in the experiment on CCRF-CEM leukemia it was 86.3%; with OVCAR-8 ovarian, 103%. The growth was 106% with OVCAR-5 ovarian; 104% in the experiment with OVCAR-4 ovarian; 122% in the experiment on SK-OV-3 ovarian; 114% in the experiment with OVCAR-3 ovarian; 103% with NCI/ADR-RES ovarian; 93.7% in the experiment with BT-549 breast. The growth with MCF7 breast was 95%; with MDA-MB-468 breast, 92.1%.
With `CCOP(=O)(CC(F)(F)C(F)(F)F)OCC`, the growth with 786-0 renal is 15.2%; in the experiment on K-562 leukemia, 5.12% (active); with MALME-3M melanoma it was -70.4% (active); with EKVX NSCLC, 89.5%; with SN12C renal it was 62.1%; with UO-31 renal it was 25.1%. Moreover, the growth with TK-10 renal was 17%; in the experiment on ACHN renal it was -23.1% (active); with CAKI-1 renal, 2.63% (active); in the experiment with CCRF-CEM leukemia, 8.28% (active); in the experiment with OVCAR-8 ovarian, -80.2% (active); in the experiment on OVCAR-5 ovarian, 50.7%. For the same compound, the growth in the experiment on OVCAR-4 ovarian was -14.9% (active); in the experiment on SK-OV-3 ovarian it was 111%; in the experiment on OVCAR-3 ovarian, -61.5% (active); in the experiment with NCI/ADR-RES ovarian, 14%; with BT-549 breast, 49%; with MCF7 breast, 9.98% (active). Moreover, the growth with MDA-MB-468 breast is -59.3% (active).
For the compound `O=C(/C=C/c1cccc(Br)c1)c1nc2ccccc2n1Cc1ccc(F)cc1`, the growth was 12.5% with 786-0 renal; 5.36% (active) in the experiment on K-562 leukemia; 50.5% in the experiment on MALME-3M melanoma; 6.83% (active) with RXF 393 renal; 20.1% in the experiment with EKVX NSCLC; 47.3% in the experiment with SN12C renal. Moreover, the growth in the experiment with UO-31 renal is 41.8%; in the experiment with TK-10 renal it was 80.2%; in the experiment on ACHN renal, 40.7%; in the experiment on CAKI-1 renal, 54.4%; in the experiment with CCRF-CEM leukemia, -18.8% (active); with OVCAR-8 ovarian it was 28.2%. Besides, the growth in the experiment with OVCAR-5 ovarian was 53.7%; with OVCAR-4 ovarian, 54.8%; in the experiment on SK-OV-3 ovarian it was 81.2%; in the experiment on OVCAR-3 ovarian, 22.1%; with NCI/ADR-RES ovarian it was 8.54% (active); in the experiment on BT-549 breast, 12.5%. Moreover, the growth was 8.41% (active) in the experiment with MCF7 breast and 4.89% (active) with MDA-MB-468 breast.
As for `CC1=C(CCC=O)C2=C(C)C3(CC3)[C@@](C)(O)C(=O)C2=C1`, the growth in the experiment with 786-0 renal is -48.9% (active); in the experiment on MALME-3M melanoma, -96% (active); with RXF 393 renal it was -95.3% (active); in the experiment with EKVX NSCLC it was -81.6% (active); with SN12C renal, -82.3% (active); in the experiment with UO-31 renal, -99.7% (active). Further, the growth with TK-10 renal was -91.6% (active); in the experiment with ACHN renal it was -100% (active); in the experiment on CAKI-1 renal, -100% (active); in the experiment on CCRF-CEM leukemia it was -15.3% (active); in the experiment on OVCAR-8 ovarian it was -73.4% (active); in the experiment with OVCAR-5 ovarian, -95.8% (active). The growth with OVCAR-4 ovarian is -97.4% (active); in the experiment with SK-OV-3 ovarian, -62% (active); in the experiment with OVCAR-3 ovarian it was -77.6% (active); in the experiment with NCI/ADR-RES ovarian it was -43.5% (active); in the experiment on BT-549 breast, -23% (active); with MCF7 breast, -44.2% (active).
Regarding `COC(=O)CCn1c(-c2ccc(-n3cc(-c4ccc(O[C@H]5O[C@@H]6OC7(C)CC[C@H]8[C@H](C)CC[C@@H]([C@H]5C)[C@@]68OO7)cc4)nn3)cc2)nc2ccccc21`, the growth in the experiment with 786-0 renal is 32.3%; in the experiment with K-562 leukemia, 21%; in the experiment on MALME-3M melanoma, 0.0576% (active); with RXF 393 renal, 37.3%; with EKVX NSCLC, 23.5%; with SN12C renal, 16.3%. The growth is 6.53% (active) with UO-31 renal; 30.4% with TK-10 renal; 8.18% (active) in the experiment with ACHN renal; 13.7% in the experiment on CAKI-1 renal; 28.1% in the experiment with CCRF-CEM leukemia; 9.58% (active) in the experiment with OVCAR-8 ovarian. Moreover, the growth in the experiment with OVCAR-5 ovarian is 36.6%; with OVCAR-4 ovarian, 34.2%; in the experiment with SK-OV-3 ovarian it was 33.1%; in the experiment on OVCAR-3 ovarian, 20.4%; with NCI/ADR-RES ovarian it was 16.2%; in the experiment with BT-549 breast, -7.77% (active). The growth in the experiment with MCF7 breast and in the experiment on MDA-MB-468 breast was 11.1% each time.
For the compound `COc1cc(OC)c(/C=C/C(=O)c2nc3ccccc3n2Cc2ccc(F)cc2)c(OC)c1`, the growth in the experiment on 786-0 renal is 85%; with K-562 leukemia, 81.9%; with MALME-3M melanoma it was 105%; in the experiment on RXF 393 renal, 33.7%; in the experiment on EKVX NSCLC it was 73.5%; in the experiment on SN12C renal, 77.3%. Further, the growth in the experiment on UO-31 renal was 82.7%; with TK-10 renal, 109%; in the experiment with ACHN renal, 75.2%; with CAKI-1 renal, 56.2%; in the experiment on CCRF-CEM leukemia, 64.5%; in the experiment with OVCAR-8 ovarian, 79.7%. The growth is 112% in the experiment with OVCAR-5 ovarian; 56.7% with OVCAR-4 ovarian; 88.2% in the experiment with SK-OV-3 ovarian; 98.4% in the experiment with OVCAR-3 ovarian; 78.2% in the experiment on NCI/ADR-RES ovarian; 77.8% in the experiment on BT-549 breast. The growth is 56.1% in the experiment on MCF7 breast and 80.1% in the experiment on MDA-MB-468 breast.
In the case of `C#CC[Se]C(=O)c1ccc(C(=O)[Se]CC#C)s1`, the growth with 786-0 renal was 82.2%; in the experiment on K-562 leukemia, 89.6%; with MALME-3M melanoma, 98.1%; in the experiment on RXF 393 renal, 101%; in the experiment with EKVX NSCLC it was 48.4%; with SN12C renal, 85.9%. The growth with UO-31 renal was 47.8%; in the experiment on TK-10 renal, 84.8%; with ACHN renal it was 43.6%; in the experiment on CAKI-1 renal, 106%; with CCRF-CEM leukemia, 77.4%; in the experiment on OVCAR-8 ovarian it was 75.6%. Besides, the growth was 81.3% in the experiment on OVCAR-5 ovarian; 103% in the experiment on OVCAR-4 ovarian; 110% in the experiment on SK-OV-3 ovarian; 84.5% in the experiment on OVCAR-3 ovarian; 76.1% in the experiment on NCI/ADR-RES ovarian; 101% with BT-549 breast. The growth with MCF7 breast was 91.5%; in the experiment on MDA-MB-468 breast it was 64.5%.
